Measurements from PubChem BioAssay AID1645855 (Buhrlage Lab, Dana-Farber Cancer Institute and Novartis …, 2021).
The campaign covered roughly 47,000 compounds. About 3,100 (6.6%) were called active. No stated cut-off is given here; in the data, active means inhibition above about 30%; inactive means the rest. Only a selection was taken, and actives are over-represented in it overall.

The compounds below were run against Ubiquitin carboxyl-terminal hydrolase 17-like protein 5 (Homo sapiens) (UniProt A8MUK1) (assay: inhibitors of human USP17 deubiquitinase (AID 1645855)). Conditions: purified USP17, Ub-rhodamine cleavage fluorescence, 3 h; at 50 µM; hits give high values.
Sequence of Ubiquitin carboxyl-terminal hydrolase 17-like protein 5 (Homo sapiens) (A8MUK1 whole entry, looked up): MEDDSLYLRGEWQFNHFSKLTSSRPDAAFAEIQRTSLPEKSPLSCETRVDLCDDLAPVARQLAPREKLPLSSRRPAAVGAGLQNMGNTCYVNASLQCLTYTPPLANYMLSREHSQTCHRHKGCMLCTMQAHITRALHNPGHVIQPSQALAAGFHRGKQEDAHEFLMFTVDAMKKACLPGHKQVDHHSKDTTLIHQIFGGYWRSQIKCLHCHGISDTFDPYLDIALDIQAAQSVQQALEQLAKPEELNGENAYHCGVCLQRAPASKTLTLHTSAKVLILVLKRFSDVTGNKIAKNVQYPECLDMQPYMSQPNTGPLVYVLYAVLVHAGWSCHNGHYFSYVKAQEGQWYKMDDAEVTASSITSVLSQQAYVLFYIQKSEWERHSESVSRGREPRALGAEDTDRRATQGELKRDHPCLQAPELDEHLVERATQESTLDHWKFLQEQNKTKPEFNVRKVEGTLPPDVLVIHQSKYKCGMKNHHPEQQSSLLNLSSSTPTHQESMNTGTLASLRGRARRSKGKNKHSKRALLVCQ

Compound | inhibition
CC1Oc2ccc(NC(=O)c3ccc4c(c3)CCC4)cc2NC1=O (stereo not drawn) | -11% (inactive)
Cc1ccc(-c2nc(-c3cccc(-c4ccnn4C)c3)no2)cc1 | 5.04% (inactive)
Cc1cc(C)n2nc(CN(Cc3ccccc3)C(=O)c3ccccc3)nc2n1 | -5.53% (inactive)
COc1ccc(C(=O)Nc2cc(=O)[nH]c3nc(Cc4ccccc4)nn23)cc1 | -0.0855% (inactive)
CC1CCN(S(=O)(=O)c2cccn(CC(=O)Nc3ccc(F)cc3)c2=O)CC1 | -5.61% (inactive)
COc1ccc(-c2cc(C(F)F)n3ncc(C(=O)N(C)Cc4c(C)nn(C)c4C)c3n2)cc1 | -8.87% (inactive)
O=C(Cn1cccc1C(=O)c1ccccc1)NC1CCN(Cc2ccccc2)CC1 | -2.81% (inactive)
CN1CCN(S(=O)(=O)c2cccc(C(=O)Nc3cccc(S(N)(=O)=O)c3)c2)CC1 | -6.3% (inactive)
O=C(NCc1ccco1)c1ccc2c(=O)nc3c(-c4ccc(F)cc4)n[nH]n3c2c1 | 11.8% (inactive)
Nc1nc(N)nc(CN2C(=O)NC(Cc3ccccc3)(c3ccccc3)C2=O)n1 (stereo not drawn) | -1.99% (inactive)
Cc1ccccc1NS(=O)(=O)c1cc2c(cc1Cl)NC(=O)CO2 | 11.5% (inactive)
CC(=O)N[C@@]12CN(C)CC[C@@H]1[C@@H](c1ccccc1)N(CC(=O)Nc1ccc(F)cc1)C2 | -2.8% (inactive)
Cc1noc(-c2cccn(Cc3cc(F)ccc3F)c2=O)n1 | 5.57% (inactive)
Cc1nc(-c2ccc(C)c(S(=O)(=O)NCC(=O)Nc3cccc(Cl)c3)c2)no1 | -1.55% (inactive)
O=C(CN(C(=O)c1ccccc1)C1CCCCC1)Nc1nc(-c2ccccc2)cs1 | 11.1% (inactive)
COc1cccc(NC(=O)COC(=O)c2ccc(OC)c(S(=O)(=O)Nc3cc(Cl)c(OC)cc3OC)c2)c1 | 3.55% (inactive)
Cc1sc(NC(=O)CCc2ccccc2)nc1-c1ccc2c(c1)N(C)C(=O)CO2 | -15.7% (inactive)
CCn1cc(CN2C[C@@H](O)[C@H](NC(=O)c3ccccn3)C2)c(C)n1 | 12.4% (inactive)
Cc1ccc(CNC(=O)CCCn2c(=O)c3sccc3n(CC(=O)OCc3ccccc3)c2=O)cc1 | 47.4% (active)
Cc1nc(C2CCCN2)nc2c1CCC(=O)N2CC1CCCCC1 (stereo not drawn) | 3.63% (inactive)
Cc1cccc(NC(=O)C2CN(S(C)(=O)=O)c3ccccc3O2)c1C (stereo not drawn) | -4.9% (inactive)
N#Cc1ccccc1Cn1c(=O)n(CCCC(=O)NCc2ccc(F)cc2)c(=O)c2ccccc21 | 30.8% (active)

Compound | inhibition
COc1ccccc1CC(=O)N1C[C@@H]2C[C@H]1C[C@@H]2NC(=O)c1ccccc1 | 15.2% (inactive)
Cc1ccccc1CNC(=O)C1CCN(c2cnc3nccnc3c2)CC1 | -13% (inactive)
O=C(CCc1nnc2ccc(N3CCCC3)nn12)NCc1ccc(F)cc1 | 11.5% (inactive)
COc1ccccc1N1CCN(C(=O)CSc2cc(=O)n(C)c3cc(Cl)ccc23)CC1 | -7.92% (inactive)
Oc1cccc2nc3c(O)cccc3nc12 | 96.1% (active)
O=S(=O)(Nc1cccc(O)c1)c1ccc2oc3ccc(S(=O)(=O)Nc4cccc(O)c4)cc3c2c1 | 39.1% (active)
Cc1ccc(-c2cc(C(F)F)n3ncc(C(=O)NCC(C)C)c3n2)cc1 | 36.6% (active)
O=C(CCc1nc2sc3c(c2c(=O)[nH]1)CCCC3)Nc1ccc(F)cc1 | 2.56% (inactive)
Cc1ccc(NC(=O)CCn2cnc3c2c(=O)n(C)c(=O)n3C)cc1 | -13% (inactive)
O=C(CN1CCC(Nc2nc3c(c(=O)[nH]2)CCCC3)CC1)Nc1ccccc1[N+](=O)[O-] | 14% (inactive)
COc1cccc(-c2ocnc2C(=O)NCc2ccc(OC)c(OC)c2)c1 | -10.8% (inactive)
Cc1cc(C)n(Cc2c(C(=O)NCc3ccc(F)cc3)noc2C)n1 | -5.62% (inactive)
O=C(c1noc2c1CCCC2)N1CCCC(c2ccn[nH]2)C1 (stereo not drawn) | 0.07% (inactive)
c1cc2c(cc1-c1nn[nH]n1)OCO2 | -14.4% (inactive)
FC(F)(F)Oc1ccc2[nH]c3c(c2c1)CNCC3 | 7.52% (inactive)
Cc1nn(-c2ccccc2)c(C)c1S(=O)(=O)N1CCN(c2ccccn2)CC1 | -17.2% (inactive)
Cc1ccc(CNC(=O)CC(c2ccccc2)c2ccccc2)cc1 | 24.3% (inactive)
C#CCOc1ccc(CN2CCc3nc(-c4cccnc4)[nH]c(=O)c3C2)cc1OC | -0.00604% (inactive)
CC(C)(C)n1nc(C2CC2)c(Br)c1NC(=O)c1ccccc1F | 93.7% (active)
CCc1cccc(C)c1NC(=O)C1=Cc2cc(OC)ccc2OC1 | -6.4% (inactive)
Cc1cc(C)c(Cn2cccc2C2=NC(Cc3ccccc3)CO2)c(C)c1 (stereo not drawn) | 7.3% (inactive)
CN1CC(=O)N(C2CCCNC2)Cc2c(NC3CCc4ccccc43)ncnc21 (stereo not drawn) | 50.3% (active)

Compound | inhibition
COc1ccc(NC(=O)c2c(N3CCCC3=O)c3cc(F)ccc3n2C)cc1Cl | -15.2% (inactive)
O=C(Cn1c(=O)n(Cc2ccc3c(c2)OCO3)c(=O)c2ccccc21)NCc1ccco1 | 23% (inactive)
COc1ccccc1CNCc1c(C(=O)O)c(C)n(-c2ccccc2)c1C | 6.79% (inactive)
CN(CCc1ccccn1)C(=O)c1cc2c(=O)oc3ccccc3c2s1 | 14.5% (inactive)
O=C(Nc1cc(Cl)ccc1F)c1cnc(-c2ccccc2)nc1-c1ccncc1 | -172% (inactive)
COc1ccc(C2=Nc3ncnn3C2=NCc2ccc(F)cc2)cc1OC | -4% (inactive)
Cc1ccc(Cn2c(C(=O)O)c(CNC(C)CCc3ccccc3)c3ccccc32)cc1 (stereo not drawn) | -1.67% (inactive)
COC(=O)COc1cccc2c(=O)n(CC(=O)N3CCc4ccccc43)ccc12 | 35.8% (active)
CCOc1ccc(Nc2nc(O)c(CC(=O)Nc3cccc(C)c3)s2)cc1 | 7.74% (inactive)
Cc1cc(-c2cncnc2-c2ccc(CNC(=O)Cc3ccccc3C)cc2)on1 | 18.8% (inactive)
Cn1c(=O)c2c(nc(N3CCN(C(=O)c4ccco4)CC3)n2CCSc2nc3ccccc3s2)n(C)c1=O | 0.301% (inactive)
Cc1ccccc1Nc1nc(N)nc(CN2CCCC2c2cccn2C)n1 (stereo not drawn) | -130% (inactive)
Cc1ccccc1CNC(=O)Cn1c(=O)ccn(Cc2ccc(F)cc2)c1=O | 42.9% (active)
O=C(Nc1ccc(Cl)c(S(=O)(=O)N2CCOCC2)c1)c1cc(-c2ccccc2Cl)nc2ccccc12 | -12.8% (inactive)
COc1ccc(CN=C2NS(=O)(=O)C(c3ccc(F)cc3)=C2C)cc1OC | 66.4% (active)
O=C(c1sc2cnccc2c1-n1cccc1)N1CCc2ccccc2C1 | 8.13% (inactive)
CN(C(=O)c1ccc(S(=O)(=O)N2CCOCC2)cc1)c1nnc(C23CC4CC(CC(C4)C2)C3)s1 | 5.76% (inactive)
COc1ccc(-c2cc(C(=O)Nc3sccc3C(N)=O)c3ccccc3n2)cc1 | -139% (inactive)
COC(=O)c1ccc(CN2CCN(c3cnn4cnnc4c3)CC2)cc1 | 0.152% (inactive)
O=C(Cn1c(-c2nc(-c3ccc(F)cc3)no2)cccc1=O)N1CCCC1 | 33% (active)
CCCCn1c(=O)[nH]c2c(c1=O)CCC2 | 4.26% (inactive)
CN1C[C@@H](NC(=O)c2ccc(F)cc2)C[C@H]1c1nc(-c2cccnc2)no1 | -2.42% (inactive)

Compound | inhibition
CC(O)CNc1ncnc2c1oc1nc(C(C)C)c3c(c12)CCC3 (stereo not drawn) | 3.5% (inactive)
COc1cc(CNc2nn[nH]n2)ccc1OCc1ccc(C)cc1 | 5.1% (inactive)
COc1cccc(C2C(C(=O)Nc3ccccc3C)=C(C)Nc3ncnn32)c1OCc1ccccc1 (stereo not drawn) | -19.2% (inactive)
Cc1cnc(N2CCC3(CC2)[C@@H]2CN(Cc4cccnc4)C[C@@H]2C(=O)N3C)nc1 | -34.9% (inactive)
O=C(Nc1cc(-c2ccccc2)nn1C1CCS(=O)(=O)C1)c1ccccc1F (stereo not drawn) | -23.8% (inactive)
O=C(COc1ccc2oc3c(c2c1)CCCC3)Nc1ccccn1 | 70.8% (active)
Cc1ccc(NC(=O)Cc2sc(Nc3ccc(C)cc3)nc2O)cc1 | 58.2% (active)
CCCc1cc(=O)oc2cc(OC(=O)C3CCN(C(=O)c4ccc(Cl)cc4)CC3)ccc12 | 10.2% (inactive)
COc1ccc(C2C3=C(CC(c4ccc(Cl)cc4)CC3=O)Nc3ccccc3N2C(=O)c2ccc(Cl)c(Cl)c2)cc1 (stereo not drawn) | -7.25% (inactive)
COc1cccc(NC(=O)C2Cc3ccccc3N2C(=O)c2ccccc2)c1 (stereo not drawn) | 57.8% (active)
COc1ccc(C(NC(=O)CN(C)Cc2ccc3c(c2)OCO3)c2ccccc2)cc1 (stereo not drawn) | 35.3% (active)
COCCNC(=O)C1c2ccccc2C(=O)N(C2CCCC2)C12CCCCC2 (stereo not drawn) | -1.76% (inactive)
CCC(C)Cc1ccc2c(c1O)C(=O)OC(CC(\C=C/C=C\C=C\c1coc(CC(O)C(C)C(O)CC)n1)OC)C2 (stereo not drawn) | 14.5% (inactive)
CCOc1ccccc1NC(=O)Cn1c(=O)n(-c2ncccc2C(=O)OC)c(=O)c2cccnc21 | -0.0478% (inactive)
CC(C)OCCCn1c(=O)c2ccccc2n2c(CCC(=O)NCCN3CCN(c4cccc(Cl)c4)CC3)nnc12 | 8.41% (inactive)
CCC(=O)c1ccc(OCC(=O)Nc2ccc3c(c2)CCC3)cc1 | 4.25% (inactive)
O=C(NCc1ccc2c(c1)OCO2)C1=CCN(Cc2ccccc2)CC1 | -28.1% (inactive)
O=C(NCCc1ccc(F)cc1)N1CC[C@@H]2CN(Cc3ccncc3)S(=O)(=O)[C@@H]2CC1 | -15.9% (inactive)
O=C1NC(c2ccccc2)=N/C1=C/c1ccc(F)cc1 | 39.9% (active)
O=C(CC(NCc1cccnc1)C(=O)O)Nc1ccccc1 (stereo not drawn) | 6.61% (inactive)
COc1ccc2c(Sc3ccccc3)c(C(=O)NCc3ccc4c(c3)OCO4)[nH]c2c1 | -5.49% (inactive)
O=C(Cc1ccc(Cl)cc1)NCC(=O)Nc1nc2ccccc2[nH]1 | 53.7% (active)
